Screens (PubChem)
Hits are enriched below; roughly 2.9% of the tested compounds scored in any of these assays.
pPAFAH inh – inhibitors of human plasma PAF acetylhydrolase (pPAFAH). inhibition, % at 3.39 µM. actives 1.5% (n = 330,000). recombinant pPAFAH, FP-rhodamine probe fluorescence polarization. Q13093. AID 463082;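 active means inhibition above the mean inhibition across the screen plus 3 SD, cut at about 25% in these data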;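 further: inhibitors block binding of the rhodamine activity-based probe so polarization drops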
Target sequence (Q13093 whole entry, looked up): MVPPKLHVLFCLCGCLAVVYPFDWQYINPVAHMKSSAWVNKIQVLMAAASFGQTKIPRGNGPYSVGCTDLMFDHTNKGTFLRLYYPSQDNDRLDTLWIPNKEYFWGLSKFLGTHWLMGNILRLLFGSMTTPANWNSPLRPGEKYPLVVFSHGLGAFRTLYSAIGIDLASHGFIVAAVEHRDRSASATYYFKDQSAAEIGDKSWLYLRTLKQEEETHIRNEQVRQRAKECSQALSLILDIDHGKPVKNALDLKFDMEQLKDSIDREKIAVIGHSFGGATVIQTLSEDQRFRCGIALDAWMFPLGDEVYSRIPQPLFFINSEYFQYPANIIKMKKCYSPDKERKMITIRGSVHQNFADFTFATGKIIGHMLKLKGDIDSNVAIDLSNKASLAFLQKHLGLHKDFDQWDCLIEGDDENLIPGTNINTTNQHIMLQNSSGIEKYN
PAFAH2 FP inh – PAFAH2 (human) inhibition. recombinant PAFAH2, FP-rhodamine activity probe, fluorescence polarization. inhibition, % at 3.39 µM. actives 0.99% (n = 340,000);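 active means inhibition above the mean over all tested compounds plus 3 SD, cut at about 30% in these data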;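 further: inhibitors block probe labeling of enzyme so polarization drops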
PAFAH1B2 inh – PAFAH1B2 (human) inhibition | P68402 | recombinant PAFAH1B2, FP-rhodamine activity probe, fluorescence polarization | inhibition, % at 3.39 µM | actives 1.2% (n = 340,000);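 active means inhibition above the mean of all tested compounds plus 3 SD, cut at about 24% in these data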
ZTA DNA inh – counter-screen for EBNA-1 inhibitors: inhibitors of Epstein-Barr virus ZTA | inhibition, % at 11 µM | actives 0.15% (n = 320,000) | ZTA-DNA binding, fluorescence polarization | P03206; in the data active means inhibition above about 33%
Target sequence (P03206 whole entry, looked up): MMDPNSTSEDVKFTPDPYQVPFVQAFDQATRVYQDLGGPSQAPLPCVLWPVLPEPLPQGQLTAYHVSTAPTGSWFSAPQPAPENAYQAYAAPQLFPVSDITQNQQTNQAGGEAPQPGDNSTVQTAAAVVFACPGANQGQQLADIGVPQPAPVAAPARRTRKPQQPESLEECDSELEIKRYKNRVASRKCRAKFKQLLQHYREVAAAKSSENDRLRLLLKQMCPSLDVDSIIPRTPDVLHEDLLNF
PAFAH1B3 FP inh – PAFAH1B3 (human) inhibition; Q15102; recombinant PAFAH1B3, FP-rhodamine probe, fluorescence polarization; inhibition, % at 3.39 µM; actives 0.28% (n = 340,000); AID 492972;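 active means inhibition above the screen-wide average of all tested compounds plus 3 SD, cut at about 25% in these data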
EBNA-1 inh – blocks EBNA-1 binding to DNA. EBNA-1 DNA binding, fluorescence polarization. inhibition, % at 14.8 µM. actives 0.34% (n = 300,000); in the data active means inhibition above about 28%
A number is an active result.

What do the screens show for `O=C(COC(=O)c1ccccc1Br)NCc1cccs1`?
pPAFAH inh: inactive; PAFAH2 FP inh: inactive; PAFAH1B2 inh: inactive; PAFAH1B3 FP inh: inactive

How did CN(C)S(=O)(=O)N1C(=O)c2ccccc2C1=O do in these assays?
pPAFAH inh: inactive; PAFAH2 FP inh: inactive; PAFAH1B2 inh: inactive; ZTA DNA inh: inactive; PAFAH1B3 FP inh: inactive; EBNA-1 inh: inactive

Results for COc1ccc(C(=O)Nc2ccnn2C2CCN(C(=O)c3cnsn3)CC2)cc1 ?
pPAFAH inh: inactive; PAFAH2 FP inh: inactive; PAFAH1B2 inh: inactive; ZTA DNA inh: inactive; PAFAH1B3 FP inh: inactive; EBNA-1 inh: inactive

What do the screens show for `CCC(C)(NC(=O)c1ccc2c(c1)OCO2)C(=O)NC1CCCCC1` (configuration not stated)?
pPAFAH inh: inactive; PAFAH2 FP inh: inactive; PAFAH1B2 inh: inactive; ZTA DNA inh: inactive; PAFAH1B3 FP inh: inactive; EBNA-1 inh: inactive

What do the screens show for `Cc1cc(-c2csc(NC(=O)c3ccc(=O)[nH]c3)n2)c(C)n1Cc1ccccc1`?
pPAFAH inh: 31; PAFAH2 FP inh: inactive; PAFAH1B2 inh: inactive; ZTA DNA inh: inactive; PAFAH1B3 FP inh: inactive; EBNA-1 inh: inactive

What do the screens show for `CSc1nc(N)nc(SCCS(=O)(=O)c2ccc(Cl)cc2)c1C#N`?
pPAFAH inh: inactive; PAFAH2 FP inh: inactive; PAFAH1B2 inh: 25; ZTA DNA inh: inactive; PAFAH1B3 FP inh: inactive; EBNA-1 inh: inactive

How did COc1ccc(NS(=O)(=O)c2cccc(C(=O)NNC(=O)CNC(=O)c3ccco3)c2)cc1 do in these assays?
pPAFAH inh: inactive; PAFAH2 FP inh: inactive; PAFAH1B2 inh: inactive; ZTA DNA inh: inactive; PAFAH1B3 FP inh: inactive; EBNA-1 inh: inactive

Results for Nc1nn2c(-c3ccccc3)cc(=O)[nH]c2c1N=Nc1ccc(O)cc1 ?
pPAFAH inh: 27; PAFAH2 FP inh: inactive; PAFAH1B2 inh: inactive; ZTA DNA inh: inactive; PAFAH1B3 FP inh: inactive; EBNA-1 inh: inactive

How did Cc1ccc(CS(=O)(=O)CCC(=O)NCCc2ccccc2)cc1 do in these assays?
pPAFAH inh: 25; PAFAH2 FP inh: inactive; PAFAH1B2 inh: inactive; ZTA DNA inh: inactive; PAFAH1B3 FP inh: inactive; EBNA-1 inh: inactive

How did O=C(COC(=O)CNC(=O)c1cccc(OC(F)F)c1)NNC(=O)c1ccccc1 do in these assays?
pPAFAH inh: inactive; PAFAH2 FP inh: inactive; PAFAH1B2 inh: inactive; ZTA DNA inh: inactive; PAFAH1B3 FP inh: inactive

What do the screens show for `CCC(C)NS(=O)(=O)c1ccc(OCC(=O)N2CCCC2)cc1` (configuration not stated)?
pPAFAH inh: 26.9; PAFAH2 FP inh: inactive; PAFAH1B2 inh: inactive; ZTA DNA inh: inactive; PAFAH1B3 FP inh: inactive; EBNA-1 inh: inactive

Results for Cc1csc(NC(=O)CSc2sc3c(O)cc(=O)[nH]c3c2C#N)n1 ?
pPAFAH inh: 33; PAFAH2 FP inh: 37; PAFAH1B2 inh: inactive; ZTA DNA inh: inactive; PAFAH1B3 FP inh: inactive; EBNA-1 inh: inactive

How did O=C(CSc1ccsc1[N+](=O)[O-])Nc1cc(F)ccc1F do in these assays?
PAFAH2 FP inh: inactive; PAFAH1B2 inh: inactive; PAFAH1B3 FP inh: inactive

How did CNc1nc(NCCOC23CC4CC(CC(C4)C2)C3)nc(OCC(F)(F)F)n1 do in these assays?
pPAFAH inh: inactive; PAFAH2 FP inh: inactive; PAFAH1B2 inh: 31.3; ZTA DNA inh: inactive; PAFAH1B3 FP inh: inactive; EBNA-1 inh: inactive

How did Cc1ccc(S(=O)(=O)CCC(=O)OCC(=O)N(C)CC(=O)Nc2ccc(F)cc2)cc1 do in these assays?
pPAFAH inh: inactive; PAFAH2 FP inh: inactive; PAFAH1B2 inh: inactive; ZTA DNA inh: inactive; PAFAH1B3 FP inh: inactive; EBNA-1 inh: inactive

How did COc1cc(/C=C/C(=O)OCC(=O)NC2CCCCCCC2)ccc1O do in these assays?
pPAFAH inh: 26.5; PAFAH2 FP inh: 75.6; PAFAH1B2 inh: inactive; PAFAH1B3 FP inh: inactive

How did Brc1ccc(-c2noc(CCc3ccccc3)n2)o1 do in these assays?
pPAFAH inh: inactive; PAFAH2 FP inh: inactive; PAFAH1B2 inh: 28; ZTA DNA inh: inactive; PAFAH1B3 FP inh: inactive; EBNA-1 inh: inactive

How did CCN(CC)CCN(C(=O)c1ccc(S(=O)(=O)N(CC)c2ccccc2)cc1)c1nc2c(OC)ccc(OC)c2s1 do in these assays?
pPAFAH inh: inactive; PAFAH2 FP inh: inactive; PAFAH1B2 inh: 30.5; ZTA DNA inh: inactive; PAFAH1B3 FP inh: inactive; EBNA-1 inh: inactive

How did N#Cc1c(N(CCO)CCO)nc(N)c2c(N)nc3c(c12)CC(=O)N3Cc1cccs1 do in these assays?
pPAFAH inh: 25.7; PAFAH2 FP inh: inactive; PAFAH1B2 inh: inactive; ZTA DNA inh: inactive; PAFAH1B3 FP inh: inactive; EBNA-1 inh: inactive

Results for CCN1CC(CN(C)Cc2nc(-c3ccc(C(F)(F)F)cc3)oc2C)CC1=O (configuration not stated) ?
pPAFAH inh: 30; PAFAH2 FP inh: inactive; PAFAH1B2 inh: inactive; ZTA DNA inh: inactive; PAFAH1B3 FP inh: inactive; EBNA-1 inh: inactive

Results for O=C1C(Cl)=C(NCCc2ccccc2)C(=O)c2ccccc21 ?
PAFAH2 FP inh: 30; PAFAH1B2 inh: 33; PAFAH1B3 FP inh: 40

What do the screens show for `Nc1ncnc2c1C1(CCCCC1)Cc1ccccc1-2`?
pPAFAH inh: inactive; PAFAH2 FP inh: inactive; PAFAH1B2 inh: inactive; ZTA DNA inh: inactive; PAFAH1B3 FP inh: inactive; EBNA-1 inh: inactive

Results for CC(=O)Nc1ccc(C(=O)OCC(=O)c2ccc(C)c([N+](=O)[O-])c2)cc1 ?
pPAFAH inh: inactive; PAFAH2 FP inh: 33.1; PAFAH1B2 inh: inactive; ZTA DNA inh: inactive; PAFAH1B3 FP inh: inactive; EBNA-1 inh: inactive

What do the screens show for `OC(c1ccc(F)cc1)(C1CCCCC1)C(CN1CCOCC1)c1ccccc1` (configuration not stated)?
pPAFAH inh: inactive; PAFAH2 FP inh: inactive; PAFAH1B2 inh: 35.4; ZTA DNA inh: inactive; PAFAH1B3 FP inh: inactive; EBNA-1 inh: inactive

What do the screens show for `COc1ccc(C(=O)COC(=O)CN2C(=O)c3ccccc3C2=O)c(OC)c1`?
pPAFAH inh: inactive; PAFAH2 FP inh: inactive; PAFAH1B2 inh: inactive; ZTA DNA inh: inactive; PAFAH1B3 FP inh: inactive; EBNA-1 inh: inactive

Results for O=C(N/N=C/c1ccoc1)c1ccccc1Br ?
PAFAH2 FP inh: inactive; PAFAH1B2 inh: inactive; PAFAH1B3 FP inh: inactive

How did CCN(c1cc(C)cc(C)c1)S(=O)(=O)c1nnc(NC(=O)C(C)(C)C)s1 do in these assays?
PAFAH2 FP inh: inactive; PAFAH1B2 inh: inactive; PAFAH1B3 FP inh: inactive

Results for CCN(CC)C(=O)c1cn(CCC#N)nc1-c1ccc(F)cc1 ?
pPAFAH inh: inactive; PAFAH2 FP inh: inactive; PAFAH1B2 inh: inactive; ZTA DNA inh: inactive; PAFAH1B3 FP inh: inactive; EBNA-1 inh: inactive

Results for COc1ccc(NS(=O)(=O)c2cccc(NC(=O)C34CCC(CC3)C4)c2)cc1 ?
pPAFAH inh: 26.0; PAFAH2 FP inh: inactive; PAFAH1B2 inh: inactive; ZTA DNA inh: inactive; PAFAH1B3 FP inh: inactive; EBNA-1 inh: inactive

Results for COc1ccc(CCN=C(N)NS(=O)(=O)c2ccc(F)cc2)cc1 ?
pPAFAH inh: inactive; PAFAH2 FP inh: inactive; PAFAH1B2 inh: inactive; ZTA DNA inh: inactive; PAFAH1B3 FP inh: inactive; EBNA-1 inh: inactive
